Data from PubChem BioAssay (NCATS).
Records with an inconclusive call do not appear. Entries that show only a call come without a potency. A number with no mark means an inactive call. Active and inactive are the calls of the source. The call rests on the fitted dose curve; in most records, active means well fitted curve in the direction sought with a large enough effect; inconclusive means small, poorly fitted or top-dose-only effect, or another doubt; inactive means no such curve, though single readings can be large; an effect the other way counts as inactive or inconclusive.

Assays:
[1] = Quantitative High-Throughput drug screen in 47 multiple myeloma cell lines against the NCATS MIPE library collection: KMS20_JCRB cell viability assay (AID 1918973); further: nearly all actives have a fitted effect of over 45% in size; further: potency means the concentration at half of the fitted maximal effect
Method in brief: (§1)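 qHTS of the MIPE 4.0 collection: 500 myeloma cells/well, 48 h drug exposure at 37C in 5% CO2, then CellTiter-Glo for 5 min at room temperature before luminescence reading.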

[2] = Quantitative High-Throughput drug screen in 47 multiple myeloma cell lines against the NCATS MIPE library collection: KMS26_JCRB cell viability assay (AID 1918975); further: nearly all actives have a fitted effect of over 45% in size; further: potency means the concentration at half of the fitted maximal effect
Method in brief: as §1

[3] = Quantitative High-Throughput drug screen in 47 multiple myeloma cell lines against the NCATS MIPE library collection: MOLP8_DSMZ cell viability assay (AID 1918977); further: nearly all actives have a fitted effect of over 45% in size; further: potency means the concentration at half of the fitted maximal effect
Method in brief: (§2)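 qHTS format: cells plated (500/well), pin-dosed with MIPE 4.0 compounds, kept 48 h at 37 °C. Readout was CellTiter-Glo luminescence, median RLU.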

[4] = Quantitative High-Throughput drug screen in 47 multiple myeloma cell lines against the NCATS MIPE library collection: NCIH929_DSMZ cell viability assay (AID 1918978); further: nearly all actives have a fitted effect of over 35% in size; further: potency means the concentration at half of the fitted maximal effect
Method in brief: as §2

[5] = Quantitative High-Throughput drug screen in 47 multiple myeloma cell lines against the NCATS MIPE library collection: OCIMY1_PLB cell viability assay (AID 1918979); further: nearly all actives have a fitted effect of over 35% in size; further: potency means the concentration at half of the fitted maximal effect
Method in brief: as §2

[6] = Quantitative High-Throughput drug screen in 47 multiple myeloma cell lines against the NCATS MIPE library collection: MM1S_ATCC cell viability assay (AID 1918980); further: nearly all actives have a fitted effect of over 45% in size; further: potency means the concentration at half of the fitted maximal effect
Method in brief: as §2

[7] = Quantitative High-Throughput drug screen in 47 multiple myeloma cell lines against the NCATS MIPE library collection: MM1R_ATCC cell viability assay (AID 1918981); further: nearly all actives have a fitted effect of over 35% in size; further: potency means the concentration at half of the fitted maximal effect
Method in brief: as §2

[8] = Quantitative High-Throughput drug screen in 47 multiple myeloma cell lines against the NCATS MIPE library collection: KMS28PE_JCRB cell viability assay (AID 1918983); further: nearly all actives have a fitted effect of over 35% in size; further: potency means the concentration at half of the fitted maximal effect
Method in brief: as §2

[9] = Quantitative High-Throughput drug screen in 47 multiple myeloma cell lines against the NCATS MIPE library collection: OCIMY5_PLB cell viability assay (AID 1918988); further: nearly all actives have a fitted effect of over 65% in size; further: potency means the concentration at half of the fitted maximal effect
Method in brief: as §2

[10] = Quantitative High-Throughput drug screen in 47 multiple myeloma cell lines against the NCATS MIPE library collection: OPM1_PLB cell viability assay (AID 1918989); further: nearly all actives have a fitted effect of over 40% in size; further: potency means the concentration at half of the fitted maximal effect
Method in brief: as §2

[11] = Quantitative High-Throughput drug screen in 47 multiple myeloma cell lines against the NCATS MIPE library collection: SKMM1_PLB cell viability assay (AID 1919863); settings: SKMM1 myeloma viability, CellTiter-Glo ATP, 48 h; viability: stronger effect = lower value; further: nearly all actives have a fitted effect of over 35% in size; further: potency means the concentration at half of the fitted maximal effect
Method in brief: as §2

[12] = Quantitative High-Throughput drug screen in 47 multiple myeloma cell lines against the NCATS MIPE library collection: U266_ATCC cell viability assay (AID 1919864); further: nearly all actives have a fitted effect of over 35% in size; further: potency means the concentration at half of the fitted maximal effect
Method in brief: as §2

[13] = Quantitative High-Throughput drug screen in 47 multiple myeloma cell lines against the NCATS MIPE library collection: XG6_PLB cell viability assay (AID 1919865); further: nearly all actives have a fitted effect of over 40% in size; further: potency means the concentration at half of the fitted maximal effect
Method in brief: as §2

[14] = Quantitative High-Throughput drug screen in 47 multiple myeloma cell lines against the NCATS MIPE library collection: XG1_PLB cell viability assay (AID 1919866); further: nearly all actives have a fitted effect of over 35% in size; further: potency means the concentration at half of the fitted maximal effect
Method in brief: as §2

[15] = Quantitative High-Throughput drug screen in 47 multiple myeloma cell lines against the NCATS MIPE library collection: LP1_DSMZ cell viability assay (AID 1918982); further: nearly all actives have a fitted effect of over 35% in size
Method in brief: as §2

[16] = Quantitative High-Throughput drug screen in 47 multiple myeloma cell lines against the NCATS MIPE library collection: KMS21BM_JCRB cell viability assay (AID 1918974); settings: ATP luminescence, 48 h; viability: at 45.8 µM (top of the series) unless noted; further: potency means the concentration at half of the fitted maximal effect
Method in brief: as §1

[17] = Quantitative High-Throughput drug screen in 47 multiple myeloma cell lines against the NCATS MIPE library collection: KMS34_JCRB cell viability assay (AID 1918985); further: nearly all actives have a fitted effect of over 40% in size; further: potency means the concentration at half of the fitted maximal effect
Method in brief: as §2

[18] = Quantitative High-Throughput drug screen in 47 multiple myeloma cell lines against the NCATS MIPE library collection: OCIMY7_PLB cell viability assay (AID 1918987); further: potency means the concentration at half of the fitted maximal effect; nearly all actives have a fitted effect of over 65% in size
Method in brief: as §2

[19] = Quantitative High-Throughput drug screen in 47 multiple myeloma cell lines against the NCATS MIPE library collection: MMM1_PLB cell viability assay (AID 1918976)
Method in brief: as §2

[20] = Quantitative High-Throughput drug screen in 47 multiple myeloma cell lines against the NCATS MIPE library collection: L363_DSMZ cell viability assay (AID 1918984); further: nearly all actives have a fitted effect of over 40% in size; further: potency means the concentration at half of the fitted maximal effect
Method in brief: as §2

NC(=O)NO
Potency [1]: 0.0935 µM (active)
Potency [2]: 1.18 µM (active)
Potency [3]: 3.32 µM (active)
Potency [4]: 0.743 µM (active)
Potency [5]: 0.662 µM (active)
Potency [6]: 0.935 µM (active)
Potency [7]: 1.18 µM (active)
Potency [8]: 2.35 µM (active)
Potency [9]: 0.235 µM (active)
Potency [10]: 0.833 µM (active)
Potency [11]: 10.5 µM (active)
Potency [12]: 2.64 µM (active)
Potency [13]: 2.35 µM (active)
Potency [14]: 9.35 µM (active)

COc1ccc(C2CNC(=O)C2)cc1OC1CCCC1 (stereo not drawn)
Potency [1]: inactive
Potency [2]: inactive
Potency [3]: inactive
Potency [4]: inactive
Potency [5]: inactive
Potency [15]: inactive
Potency [8]: inactive
Potency [10]: inactive
Potency [12]: inactive
Potency [13]: 20.9 µM (active)

O=C(c1ccc(OCCN2CCCCC2)cc1)c1c(-c2ccc(O)cc2)sc2cc(O)ccc12
Potency [1]: 16.6 µM (active)
Potency [16]: 13.2 µM (active)
Potency [2]: 20.9 µM (active)
Potency [4]: 23.5 µM (active)
Potency [5]: inactive
Potency [9]: 18.7 µM (active)
Potency [10]: 5.9 µM (active)
Potency [11]: 26.4 µM (active)
Potency [13]: 20.9 µM (active)

CC[C@@]1(O)C(=O)OCc2c1cc1n(c2=O)Cc2cc3c(CN(C)C)c(O)ccc3nc2-1
Potency [1]: 0.235 µM (active)
Potency [2]: 20.9 µM (active)
Potency [3]: 1.32 µM (active)
Potency [4]: 0.743 µM (active)
Potency [5]: 13.2 µM (active)
Potency [6]: 0.166 µM (active)
Potency [8]: 0.935 µM (active)
Potency [17]: 3.32 µM (active)
Potency [18]: 0.148 µM (active)
Potency [9]: 5.9 µM (active)
Potency [10]: 9.35 µM (active)
Potency [11]: 3.32 µM (active)
Potency [12]: 13.2 µM (active)
Potency [13]: 0.0132 µM (active)
Potency [14]: 0.0743 µM (active)

CC(C)NCC(O)c1ccc(O)c(O)c1 (stereo not drawn)
Potency [1]: 1.18 µM (active)
Potency [16]: 0.372 µM (active)
Potency [3]: 23.5 µM (active)
Potency [6]: 0.166 µM (active)
Potency [7]: 4.18 µM (active)
Potency [9]: 5.26 µM (active)
Potency [10]: 4.18 µM (active)
Potency [11]: 16.6 µM (active)
Potency [12]: 16.6 µM (active)
Potency [13]: 0.743 µM (active)
Potency [14]: 1.87 µM (active)

CN1CCN(C2=Nc3cc(Cl)ccc3Nc3ccccc32)CC1
Potency [2]: inactive
Potency [3]: inactive
Potency [5]: inactive
Potency [6]: 14.8 µM (active)
Potency [7]: inactive
Potency [8]: inactive
Potency [9]: inactive
Potency [10]: 23.5 µM (active)
viability [11]: 114%
Potency [12]: inactive

CS(=O)(=O)Nc1ccc([N+](=O)[O-])cc1Oc1ccccc1
Potency [2]: 18.7 µM (active)
Potency [19]: 11.8 µM (active)
Potency [4]: inactive
Potency [5]: inactive
Potency [6]: 16.6 µM (active)
Potency [8]: 0.187 µM (active)
Potency [20]: inactive
Potency [9]: 11.8 µM (active)
Potency [13]: inactive
Potency [14]: inactive

CC[N+](CC)(CC)CCOc1cccc(OCC[N+](CC)(CC)CC)c1OCC[N+](CC)(CC)CC
Potency [2]: inactive
Potency [4]: inactive
Potency [5]: inactive
Potency [6]: inactive
Potency [8]: inactive
Potency [17]: inactive
Potency [10]: inactive
viability [11]: 112%
Potency [12]: inactive
Potency [13]: inactive
Potency [14]: inactive

CC(CCc1ccc(O)cc1)NCCc1ccc(O)c(O)c1 (stereo not drawn)
Potency [1]: inactive
Potency [5]: 18.7 µM (active)
Potency [6]: 10.5 µM (active)
Potency [20]: 18.7 µM (active)
Potency [17]: 9.35 µM (active)
Potency [9]: 20.9 µM (active)
Potency [10]: 26.4 µM (active)
Potency [11]: 18.7 µM (active)
Potency [12]: 23.5 µM (active)
Potency [14]: 23.5 µM (active)

CN(CCOc1ccc(NS(C)(=O)=O)cc1)CCc1ccc(NS(C)(=O)=O)cc1
Potency [2]: inactive
Potency [3]: inactive
Potency [4]: inactive
Potency [5]: inactive
Potency [7]: inactive
Potency [8]: inactive
Potency [17]: inactive
Potency [10]: inactive
viability [11]: 109%
Potency [12]: inactive
Potency [13]: 13.2 µM (active)
Potency [14]: inactive

O=C(c1ccc(F)cc1)C1CCN(CCn2c(=O)[nH]c3ccccc3c2=O)CC1
Potency [2]: inactive
Potency [4]: inactive
Potency [5]: inactive
Potency [7]: inactive
Potency [8]: inactive
Potency [17]: inactive
Potency [9]: 26.4 µM (active)
Potency [10]: inactive
Potency [12]: 4.69 µM (active)
Potency [13]: inactive

CCC1(C)CC(=O)NC1=O (stereo not drawn)
Potency [2]: inactive
Potency [4]: inactive
Potency [5]: inactive
Potency [6]: inactive
Potency [8]: inactive
Potency [17]: inactive
Potency [9]: inactive
Potency [10]: inactive
Potency [12]: inactive
Potency [13]: inactive
Potency [14]: inactive

CCOC(=O)C(C)(C)Oc1ccc(Cl)cc1
Potency [1]: inactive
Potency [3]: inactive
Potency [4]: inactive
Potency [5]: inactive
Potency [15]: inactive
Potency [8]: inactive
Potency [9]: inactive
Potency [10]: inactive
viability [11]: 104%
Potency [12]: inactive

CCc1cccc2c3c([nH]c12)C(CC)(CC(=O)O)OCC3 (stereo not drawn)
Potency [2]: inactive
Potency [4]: inactive
Potency [5]: inactive
Potency [6]: inactive
Potency [8]: inactive
Potency [17]: inactive
Potency [10]: inactive
Potency [12]: inactive
Potency [13]: inactive
Potency [14]: inactive

COc1ccc2c(c1)c(CC(=O)O)c(C)n2C(=O)c1ccc(Cl)cc1
Potency [1]: 9.35 µM (active)
Potency [3]: inactive
Potency [4]: 18.7 µM (active)
Potency [5]: inactive
Potency [6]: 18.7 µM (active)
Potency [7]: inactive
Potency [15]: inactive
Potency [20]: 18.7 µM (active)
Potency [17]: inactive
Potency [10]: inactive
viability [11]: 128%
Potency [12]: 18.7 µM (active)
Potency [13]: 18.7 µM (active)
Potency [14]: 5.26 µM (active)

Cc1ccc(C(=O)Nc2ccc(S(=O)(=O)O)c3cc(S(=O)(=O)O)cc(S(=O)(=O)O)c23)cc1NC(=O)c1cccc(NC(=O)Nc2cccc(C(=O)Nc3cc(C(=O)Nc4ccc(S(=O)(=O)O)c5cc(S(=O)(=O)O)cc(S(=O)(=O)O)c45)ccc3C)c2)c1
Potency [16]: inactive
Potency [3]: inactive
Potency [4]: inactive
Potency [5]: inactive
Potency [10]: 0.833 µM (active)
Potency [12]: inactive
